Experimental findings from PubChem BioAssay (NCI) are described below.

Molecules are shown by their SMILES. Compounds without any hit were thinned out: in the full panel of roughly 83,000, 20% have a hit.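 Interpretation: 100, growth as untreated; towards 0, rising growth inhibition; 0, no net growth; 0 to -100, cell death. Compounds scoring below 10 were considered active.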 Activity calls are given as the source filed them.

The assay relates to HL-60(TB) leukemia. Nature of the assay: NCI-60 one-dose screen, 48 h (100 = growth as untreated, 0 = no growth, -100 = all killed). The following applies: 10 µM unless noted.
As to `COc1cccc(-c2nc3sccn3c2-c2ccnc(NCCNS(=O)(=O)c3ccc(F)cc3)c2)c1`, the growth was -6.21% (active).
Consider `COCCCNS(=O)(=O)c1ncnc2nc[nH]c12`, for which the growth is 82.2% (inactive).
For `Fc1cc(Nc2ccc3c(OCCCN4CCOCC4)cccc3n2)ccc1Cl`, the growth was 39.1% (inactive).
Regarding `CCCOc1ccc2nc(NC(=O)OC)[nH]c2c1`, the growth was 3.05% (active).
For the compound `O=C(Nc1ccc(F)c(Cl)c1)Nc1ccc(Cl)c(Cl)c1`, the growth was 25% (inactive).
Under `O=C(NCCCCCCNC(=O)OCc1ccc2c(Cl)cc(Cl)c(O)c2n1)OCc1ccc2c(Cl)cc(Cl)c(O)c2n1` stands -46.2% (active); under `Clc1ccc2c(NCCCn3cnc4c(N5CCCC5)nc(Cl)nc43)ccnc2c1`, 81.6% (inactive); under `COC(=O)/C=C1/SC(=NCc2ccccc2)N(CCc2c[nH]c3ccccc23)C1=O`, 79.8% (inactive).
`N#CC1=C(/N=C/c2ccccc2)Oc2c(ccc3ccccc23)C1c1ccc([N+](=O)[O-])cc1` (stereo not given): the growth was 99.1% (inactive).
As for `CCN1C(=O)N(CC)C2C1NC(=S)N2/N=C/c1ccc(OC)cc1` (stereo not given), the growth was -12.1% (active).
On to `Cc1ccc(C23CCC(=O)N2CCc2cncn23)cc1` (stereo not given), for which the growth is 95.7% (inactive).
For `CN(C)CCCSc1ccccc1NC1=C(Cl)C(=O)C(Nc2ccccc2SCCCN(C)C)=C(Cl)C1=O`, the growth is -34.8% (active).
`O=C1CCCc2nc3sc4c(=O)n(-c5ccccc5Cl)nnc4c3cc21`: the growth was 109% (inactive).
For `C=C(C)[C@@H]1CC[C@]2(C(=O)O)CC[C@]3(C)[C@H](CC[C@@H]4[C@@]5(C)C[C@@H](CC#Cc6ccccc6C)C(=O)C(C)(C)[C@@H]5CC[C@]43C)[C@@H]12`, the growth was -14.7% (active).
To `CCCCN(CCCC)CCCCCCCCC(O)c1cc2ccccc2c2ccccc12` (stereo not given) belongs 28.5% (inactive); to `C#Cc1cccc(Nc2nc3cc([N+](=O)[O-])ccc3nc2Nc2ccc(O)cc2)c1`, 4.42% (active); to `O=C1CSC(c2ccccc2Cl)N1c1nnc(-c2ccncc2)o1` (stereo not given), 95.2% (inactive).
Turning to `c1ccc2[nH]c(-c3ccc(-c4nccc5c4[nH]c4ccccc45)cc3)nc2c1`, the growth was -42.1% (active).
To `Oc1c(I)cc(-c2nc3ccccc3s2)cc1CN(Cc1ccccn1)Cc1ccccn1` belongs 2.06% (active); to `CCOC(=O)C(=CCC(C)C)C(=O)OCC`, 40.5% (inactive); to `Cc1ccc(-c2nc(SCC(=O)Nc3nc(-c4ccc(Cl)cc4)cs3)[nH]c(=O)c2C#N)cc1`, 111% (inactive).
Under `Clc1nc(Oc2ccccc2)nc(-c2cn(-c3ccccc3)c3ccccc23)n1` stands 63.2% (inactive).
On to `CN(C)Cc1c(-c2ccccc2)[nH]c2ccccc12`, for which the growth was 92.9% (inactive).
Under `O=C1CC(c2ccc3c(c2)OCO3)Nc2ccccc21` (stereo not given) stands 0.897% (active); under `CCc1c2c(nc3ccc(OC(=O)OCc4ccc(B5OC(C)(C)C(C)(C)O5)cc4)cc13)-c1cc3c(c(=O)n1C2)COC(=O)[C@]3(O)CC`, 12% (inactive).
As for `c1ccc2c(NCCCN3CCN(CCCNc4c5ccccc5nc5ccccc45)CC3)c3ccccc3nc2c1`, the growth is -23.8% [100 µM] (active).
As for `O=C(c1ccccc1)N(CCCl)C(=O)N(CCCl)C(=O)c1ccccc1`, the growth is 90.6% (inactive).
Under `COc1ccc(C(=O)/C=C/c2cccc(Nc3ccnc4cc(Cl)ccc34)c2)cc1` stands 51.7% (inactive); under `CS(=O)(=O)Nc1cc(-c2cc3ncc(C#N)c(Nc4ccc(Oc5ccccc5)c(Cl)c4)c3s2)cnc1Cl`, 64.6% (inactive).
Under `CCN(C(=O)CCl)C(C)(C)C(SSSC(c1ccc(Cl)cc1)C(C)(C)N(CC)C(=O)CCl)c1ccc(Cl)cc1` (stereo not given) stands 42.1% (inactive).
For the compound `COc1ccccc1-n1c(-c2cc(O)ccc2C)cn2c3c(=O)[nH]c(=O)n(C)c3nc12`, the growth is 110% (inactive).
On to `CSc1nnc(-c2cc3c([nH]c4ccccc43)c(-c3cccc(O)c3)n2)n1-c1ccc(C)cc1`, for which the growth is -16.1% (active).
Under `CCOC(=O)c1cc(C(=O)c2cc(OC)c(OC)c(OC)c2)n2ccc(-c3cc[n+](CC(=O)c4cc(OC)c(OC)c(OC)c4)cc3)cc12` stands 32.9% (inactive); under `O=C1c2cc3c(cc2-c2c1c1ccc(Cl)cc1c(=O)n2CCCn1ccnc1)OCO3`, -29.1% (active); under `C#C[C@@]1(O)[C@@H](CO)O[C@@H](n2cc(-c3ccco3)c3c(N)ncnc32)[C@@H]1O`, 89% (inactive).
Under `CC(C)C[C@H](NC(=O)/C=C/Cn1ccc2ccccc2c1=O)B(O)O` stands 24.2% (inactive).
Regarding `Cc1nc2ccc(-n3c(-c4ccc(Cl)cc4)nc4ccccc4c3=O)cc2n1Cc1ccccc1`, the growth is 78.2% (inactive).
Under `O=C(/C=C/c1ccc(C(F)(F)F)cc1)Nc1ccc(C=C2c3ccccc3C(=O)c3ccccc32)cc1` stands 11.2% (inactive); under `CNCCCOc1c(Br)cc(CCNC(=O)/C(Cc2ccc(OC)c(Br)c2)=N/O)cc1Br`, 21.3% (inactive); under `CCCn1c(N)c(C(N)=O)sc1=S`, 94.9% (inactive).
